About 5,700 (7.6%) of roughly 75,000 compounds were called active. Inconclusive results (about 7%) are left out. The call rests on the fitted dose curve; in most records, active means well fitted inhibition curve with a large enough effect; inconclusive means small, poorly fitted or top-dose-only effect; inactive means no such curve, though single readings can be large or run the other way. Many of the other results were omitted from the sample, so actives are more common in it than they were.
Biological target: 3-hydroxyacyl-CoA dehydrogenase type-2 (Homo sapiens) (UniProt Q99714)
Test: qHTS Assay for Inhibitors of HSD17B4, hydroxysteroid (17-beta) dehydrogenase 4;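 further: the protocol describes HADH2 (HSD17B10) and not the HSD17B4 of the title; nearly all actives have a fitted effect of over 70% in size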
Conditions: recombinant HSD17B10, NADH fluorescence kinetic; series mostly up to 57.1 µM; activity change, negative = inhibition: at the top concentration
Procedure, shortened: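 20 nM HADH2, pH 9.0 Tris/Tween; cpd preinc 15 min RT; start w/ 1 mM NAD+ + 90 uM b-hydroxybutyryl-CoA; kinetic fluor ex360/em450 q30s x 4 min; delta last-first.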
On the % scale 0 is the no-effect control and ±100 the full control effect; potency means the concentration at half of the fitted maximal effect.

Q: For `CCOC(=O)N1CCC(NC(=O)c2ccc3nc(N4CCOCC4)sc3c2)CC1`, which “activity change, negative = inhibition” value is on record?
A: -10.9% (inactive)

Q: How did the “activity change, negative = inhibition” value turn out when `CCc1nc2ccccc2n(CCOCCOCCn2c(=O)c(CC)nc3ccccc32)c1=O` was run?
A: -3.31% (inactive)

Q: For `Cc1c(S(=O)(=O)O)oc2c1C(=O)C(=O)c1c-2ccc2c1CCCC2(C)C`, which Potency is on record?
A: 10 µM (active)

Q: How did the “activity change, negative = inhibition” value turn out when `O=C(Nc1cccc(OCC(=O)N2CCOCC2)c1)C1CCCCC1` was run?
A: 10.2% (inactive)

Q: Which “activity change, negative = inhibition” value does the source give for `COc1ccc(C(=O)Nc2ccc3c(c2)OCO3)cc1OC` here?
A: 2.82% (inactive)

Q: `CCCc1nc2c3cnn(-c4cccc(Cl)c4)c3ncn2n1` was tested. Which “activity change, negative = inhibition” value did it give?
A: -20.2% (inactive)

Q: How did the “activity change, negative = inhibition” value turn out when `CC(C)=CCC/C(C)=C/CC/C(C)=C/CC/C(C)=C/CO` was run?
A: -7.07% (inactive)

Q: `N=c1c2c3c(sc2ncn1CCCN1CCOCC1)CCCCC3` was tested. Which “activity change, negative = inhibition” value did it give?
A: 5.59% (inactive)

Q: `Cc1c2cn[nH]c(=O)c2c(C)n1Cc1ccc(F)cc1` was tested. Which “activity change, negative = inhibition” value did it give?
A: -2.15% (inactive)

Q: Which “activity change, negative = inhibition” value does the source give for `Cc1nnc(SCC(N)=O)n1CC1CCCO1` (configuration not stated) here?
A: 16% (inactive)

Q: Which “activity change, negative = inhibition” value does the source give for `O=C(NCc1ccccn1)c1c(O)c2c([nH]c1=O)CCCC2` here?
A: -2.63% (inactive)

Q: For `Cc1ccnc(-n2sc3ccccc3c2=O)n1`, which Potency is on record?
A: 3.16 µM (active)

Q: How did the “activity change, negative = inhibition” value turn out when `CC1=C(C(=O)Nc2ccc(Cl)cc2)C(c2ccco2)NC(=O)N1` (configuration not stated) was run?
A: -1.26% (inactive)

Q: For `C=C(C)C1CC=C(C)C(O)C1` (configuration not stated), which “activity change, negative = inhibition” value is on record?
A: 4.89% (inactive)

Q: `CCOC(=O)N1CCN(C(=O)c2cc3c(-c4ccc(Cl)cc4)nn(C)c3s2)CC1` was tested. Which “activity change, negative = inhibition” value did it give?
A: 5.07% (inactive)

Q: `COc1ccc(C(c2nnnn2C2CCCCC2)N2CCN(c3ccccc3F)CC2)cc1` (configuration not stated) was tested. Which “activity change, negative = inhibition” value did it give?
A: 13.6% (inactive)

Q: With `Cc1ccc(S(=O)(=O)N2C3C=CC(C3)C2C(=O)O)cc1` (configuration not stated) as the molecule, how does the “activity change, negative = inhibition” value read?
A: 6.36% (inactive)

Q: How did the “activity change, negative = inhibition” value turn out when `CCOC(=O)c1nc(N)sc1C(=O)OCC` was run?
A: 4.19% (inactive)

Q: `O=C(CN1CCOCC1)N1CCCc2c1c(=O)oc1ccc(OCc3ccccc3)cc21` was tested. Which Potency did it give?
A: 31.6 µM (active)

Q: Which Potency does the source give for `CC(=O)Oc1ccc2c(C)c(CC(C)O)c(=O)oc2c1` (configuration not stated) here?
A: 2 µM (active)

Q: `C=C(C)Cn1c(N2CCN(CC)CC2)nc2c1c(=O)[nH]c(=O)n2C` was tested. Which “activity change, negative = inhibition” value did it give?
A: 1.14% (inactive)

Q: With `COCCNC(=O)C(c1ccc(C)o1)N(Cc1ccccc1)C(=O)Cn1nnc2ccccc21` (configuration not stated) as the molecule, how does the “activity change, negative = inhibition” value read?
A: 8.67% (inactive)

Q: `Cn1cccc1Cc1nnc(SCC(=O)NCCc2ccccc2)n1-c1ccc(F)cc1` was tested. Which “activity change, negative = inhibition” value did it give?
A: 3.88% (inactive)

Q: For `Cc1ncn(C23CC4CC(CC(O)(C4)C2)C3)n1`, which “activity change, negative = inhibition” value is on record?
A: 12.4% (inactive)

Q: Which “activity change, negative = inhibition” value does the source give for `c1ccc(-n2nnnc2N2CCOCC2)cc1` here?
A: 5.21% (inactive)

Q: For `CCOC(=O)c1cc(-c2nnc(-c3cc(OC)c(OC)c(OC)c3)o2)c(C)nc1C`, which Potency is on record?
A: 31.6 µM (active)

Q: How did the Potency turn out when `COC(=O)c1ccc(C2C3=C(Nc4nnnn42)c2ccccc2OC3)cc1` (configuration not stated) was run?
A: 25.1 µM (active)

Q: With `COc1ccc(-c2nnco2)cc1OC` as the molecule, how does the “activity change, negative = inhibition” value read?
A: -8.86% (inactive)

Q: Which “activity change, negative = inhibition” value does the source give for `CC1Cn2c(nnc2-c2cccs2)S1` (configuration not stated) here?
A: -1.46% (inactive)

Q: `CCC(=O)c1ccc(OCC(O)CN2CC(C)OC(C)C2)cc1` (configuration not stated) was tested. Which “activity change, negative = inhibition” value did it give?
A: 0.889% (inactive)

Q: For `COC1C[C@@H](O[C@@H]2C(C)C(=O)OC(C)C(C)C(O)C(C)C(=O)[C@@]3(CO3)CC(C)C(OC3OC(C)CC(N(C)C)C3O)C2C)OC(C)[C@@H]1O` (some centres not stated), which “activity change, negative = inhibition” value is on record?
A: -6.38% (inactive)

Q: With `COC(=O)NC(c1ccccc1)[C@]1(C(C)=O)CCCC1=O` (some centres not stated) as the molecule, how does the activity change, negative = inhibition read?
A: 3.19% [at 11.4 µM] (inactive)

Q: For `Cc1ccc(S(=O)(=O)N2CCC(C(=O)OCC(=O)N3CC(=O)Nc4ccccc43)CC2)cc1`, which “activity change, negative = inhibition” value is on record?
A: 9.91% (inactive)

Q: Which “activity change, negative = inhibition” value does the source give for `COc1ccccc1N1CCN(C(=O)CSc2nnc(-c3ccoc3C)o2)CC1` here?
A: -20.2% (inactive)

Q: With `COCCNc1ncnc2ccc(-c3cccnc3)cc12` as the molecule, how does the Potency read?
A: 31.6 µM (active)

Q: `O=C(Cc1ccccc1)n1nc(-c2ccccc2)nc1NCc1ccco1` was tested. Which “activity change, negative = inhibition” value did it give?
A: 107% (inactive)

Q: `CCC1=C/C(=C\c2ccc3c(c2)OCO3)C(=O)S1` was tested. Which Potency did it give?
A: 25.1 µM (active)

Q: For `O=C(NCc1ccccn1)Nc1ccc(F)cc1`, which “activity change, negative = inhibition” value is on record?
A: 7.82% (inactive)

Q: With `COc1ccc(OC)c(S(=O)(=O)Nc2ccccc2F)c1` as the molecule, how does the “activity change, negative = inhibition” value read?
A: 3.76% (inactive)

Q: Which Potency does the source give for `c1ccc2[nH]c(-c3nc4ccccc4[nH]3)nc2c1` here?
A: 25.1 µM (active)

Q: Which “activity change, negative = inhibition” value does the source give for `CCOC(=O)CSC1=C(C#N)C(c2ccco2)C(C(=O)OCc2ccccc2)=C(C)N1` (configuration not stated) here?
A: 32.8% (inactive)

Q: With `COc1cccc(NC(=O)Nc2nnc(N3CCCCC3C)s2)c1` (configuration not stated) as the molecule, how does the “activity change, negative = inhibition” value read?
A: 3.2% (inactive)

Q: `CCC(C(=O)NC1CCCC1)N(C(=O)c1snc(C(N)=O)c1N)c1ccc2c(c1)OCCO2` (configuration not stated) was tested. Which “activity change, negative = inhibition” value did it give?
A: -17.9% (inactive)

Q: How did the activity change, negative = inhibition turn out when `NCC(=O)[C@@H](O)[C@H](O)[C@H](O)CO` was run?
A: 0.448% [at 11.4 µM] (inactive)

Q: For `CC(C(=O)Nc1ccccc1-c1ccccc1)N1CCOCC1` (configuration not stated), which “activity change, negative = inhibition” value is on record?
A: 12.3% (inactive)

Q: With `Cc1cc(C)cc(OCc2nnc(SCC(=O)Nc3ccccc3)o2)c1` as the molecule, how does the “activity change, negative = inhibition” value read?
A: 8.07% (inactive)

Q: For `O=C(c1csnn1)N1CCC[C@@]2(CCN(Cc3nccs3)C2)C1`, which “activity change, negative = inhibition” value is on record?
A: 7.36% (inactive)

Q: With `COc1cccc(C2/C(=C(/O)c3ccncc3)C(=O)C(=O)N2CCCN(C)C)c1` (configuration not stated) as the molecule, how does the “activity change, negative = inhibition” value read?
A: -1.78% (inactive)

Q: With `COCCNCCOCCOc1cccc(OC)c1` as the molecule, how does the “activity change, negative = inhibition” value read?
A: 4.86% (inactive)

Q: For `CCCCOc1ccc(C(=O)NCc2ccco2)cc1`, which “activity change, negative = inhibition” value is on record?
A: -4.29% (inactive)

Q: How did the “activity change, negative = inhibition” value turn out when `COc1ccccc1NC(=O)CSc1nc2sc(C)c(C)c2c(=O)n1Cc1ccco1` was run?
A: -11.5% (inactive)

Q: `O=C(c1c(Cl)nc2sccn12)N1CCCc2ccccc21` was tested. Which “activity change, negative = inhibition” value did it give?
A: 6.22% (inactive)

Q: How did the “activity change, negative = inhibition” value turn out when `COc1ccc(Oc2ncc3nc(C)c(=O)n(-c4ccccc4)c3n2)cc1` was run?
A: 4.75% (inactive)

Q: With `CCCCc1cc(=O)oc2cc(C)cc(OCc3nn[nH]n3)c12` as the molecule, how does the Potency read?
A: 31.6 µM (active)

Q: `COc1ccc(OCC(=O)N2CCOCC2)cc1` was tested. Which “activity change, negative = inhibition” value did it give?
A: 8.6% (inactive)

Q: `C[C@@H](N)[C@@H](C)Cc1ccccc1` was tested. Which activity change, negative = inhibition did it give?
A: 4.93% [at 11.4 µM] (inactive)

Q: `COc1ccc(N2CCN(C(c3cc4ccc(C)cc4[nH]c3=O)c3nnnn3C3CCCC3)CC2)cc1` (configuration not stated) was tested. Which “activity change, negative = inhibition” value did it give?
A: -0.718% (inactive)

Q: How did the “activity change, negative = inhibition” value turn out when `CSCC[C@H](NC(=O)NCCc1ccc(F)cc1)C(=O)O` was run?
A: 7.27% (inactive)

Q: With `O=c1c(-c2ccc(F)cc2)nc2cnc(N3CCNCC3)nc2n1Cc1cccs1` as the molecule, how does the “activity change, negative = inhibition” value read?
A: 13.7% (inactive)

Q: `O=C(NCc1ccccn1)c1cc2ccccc2oc1=O` was tested. Which Potency did it give?
A: 31.6 µM (active)

Q: With `O=C(CS(=O)(=O)Cc1ccccc1)NCC1CCCO1` (configuration not stated) as the molecule, how does the “activity change, negative = inhibition” value read?
A: 2.9% (inactive)

Q: With `COc1cccc(N2CC(C(=O)Nc3c(C)cccc3C)CC2=O)c1` (configuration not stated) as the molecule, how does the “activity change, negative = inhibition” value read?
A: -4.93% (inactive)

Q: For `Cc1nc2cnc(N3CCNCC3)nc2n(CCc2ccccc2)c1=O`, which Potency is on record?
A: 25.1 µM (active)

Q: How did the “activity change, negative = inhibition” value turn out when `O=C(NCc1ccc2c(c1)OCO2)C1CCCN(S(=O)(=O)c2cccs2)C1` (configuration not stated) was run?
A: 6.03% (inactive)

Q: With `Cc1csc(NC(=O)NC2(C(F)(F)F)Oc3ccccc3O2)n1` as the molecule, how does the Potency read?
A: 25.1 µM (active)

Q: Which “activity change, negative = inhibition” value does the source give for `NC(=NC(=O)c1ccccc1)C1=C(O)CCC1=O` here?
A: 2.94% (inactive)

Q: How did the Potency turn out when `Cc1ccc(-c2cc(C(F)(F)F)n3nc(C(=O)N4CCCC4)cc3n2)cc1` was run?
A: 20 µM (active)
